AHR activator – activators of human aryl hydrocarbon receptor; 320,000 compounds, 2.5% hits; AHR-responsive luciferase reporter cells, luminescence; activation, % at 5 µM; in the data active means activation above about 47%;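 further: 0% = vehicle wells and 100% = reference agonist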
Mot1-301 SUMO – inhibitors of SUMOylation pathway: yeast Mot1-301 growth rescue; 320,000 compounds, 1% hits; S. cerevisiae Mot1-301 growth rescue, ATP luminescence, 38.5C; percent above DMSO median, 100 means doubled; growth rescue, % at 18.8 µM;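 active means every valid replicate shows activation above 250% relative to neutral control wells; inactive means the rest, any valid replicate at or below 250%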;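 further: OY570 slx delta 5 strain wells were the positive control but not used for scaling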
Cardio protect – myocardial damage modulation in H9c2 cells; 360,000 compounds, 0.63% hits; H9c2 cardiomyocytes, H2O2 injury protection, ATPLite, 2 h; protection from H2O2 cell death, % at 20 µM;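 active means compounds giving at least 50% protection of heart cells from peroxide-induced death in the single-dose screen, raw or plate-pattern-corrected value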;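 further: 0% = DMSO wells with peroxide and 100% = DMSO wells without peroxide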
AI-2 QS mod – Vibrio harveyi AI-2 quorum sensing modulation | Vibrio harveyi JMH597 AI-2 luminescence/OD600 ratio, 9 h; active compounds read low; strain lacks LuxN and CqsS sensors; 0 = neutral-control median | activity change, % at 7.5 µM | 300,000 compounds, 0.4% hits; in the data active means activity change below about -75%, passing the limit was not always enough;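 further: luminescence divided by OD600 gain over 9 h not by final OD600 alone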
GRIN3A LBD mod – NR3A (human) ligand-binding domain modulation. NR3A LBD differential scanning fluorimetry, Tm shift; 0% = protein alone, 100% = glycine-bound protein. 340,000 compounds, 2.5% hits. Tm shift relative to glycine control, % at 25 µM;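 active means melting temperature shift of at least 10% of the positive control shift, at one fixed dose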
NTR1 agonist – NTR1 (human) agonism; NTR1-U2OS beta-arrestin-GFP spot imaging, agonist mode; activation, % at 20 µM; 330,000 compounds, 0.17% hits; AID 493036;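 active means activation at or above 40% of the spot to cytoplasm intensity ratio, with at least 20 cells analyzed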;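 further: 0% = DMSO without peptide and 100% = 100 nM NTR1 peptide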
Yeast Mot1 SUMO – inhibits SUMO pathway, affecting Mot1-301 yeast growth; growth activity, percent, % at 42 µM; shares compounds with Mot1-301 SUMO; S. cerevisiae Mot1-301 galactose growth, ATP luminescence, 24 h; -100 = growth of slx-deleted rescue strain; 2,300 tested, under 10 active; AID 493004;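 active means Signal drops as the depositor expects, and the fitted half-maximal dose is no more than ten times the top valid tested dose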;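 further: more negative values mean stronger growth rescue toward the control strain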
AHR act confirm – human AHR activation, confirmation | shares compounds with AHR activator | human cells, AHR-responsive luciferase reporter, luminescence | activation, % at 9 µM | 2,300 compounds, 87% hits | AID 2845; in the data active means activation above about 49%;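 further: HepG2 hepatoma cells carrying a DRE-driven firefly luciferase reporter; 0% = vehicle wells and 100% = reference agonist wells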
PXR counter – activates human PXR in AHR activator counter-screen; 2,300 compounds, 88% hits; activation, % at 11.6 µM; shares compounds with AHR activator; cell-based PXR reporter, luciferase luminescence; in the data active means activation above about 11%;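 further: human hepatoma DPX-2 cells expressing full-length human PXR; 0% = DMSO and 100% = reference agonist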
NTR1 ag confirm – NTR1 (human) agonism, confirmed. activation, % at 20 µM. shares compounds with NTR1 agonist. NTR1-U2OS beta-arrestin-GFP translocation imaging. 480 compounds, 38% hits;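 active means mean activation at 20 µM of at least 40%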;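 further: 0% = DMSO without peptide and 100% = 100 nM NTR1 peptide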
Starred values were filed as active, the others as inactive; · = no result shown. The list is not random: actives were taken first. Their share in the collection is about 6.2%.

SMILES | AHR activator | Mot1-301 SUMO | Cardio protect | AI-2 QS mod | GRIN3A LBD mod | NTR1 agonist | AHR act confirm | PXR counter | others
COc1ccccc1-n1nnnc1SCC(=O)Nc1ccc(C)c(N)c1 | 94* | 455* | -2 | 19 | -1 | 0 | 81* | 58* | Yeast Mot1 SUMO=0
CC1CCc2c(sc(NC(=O)COC(=O)c3ccccc3NCc3ccco3)c2C#N)C1 (stereo not given) | 1 | 12 | -11 | 26 | -1 | 8 | · | ·
COc1ccc(CCNC(=O)CC2Nc3ccccc3NC2=O)cc1 (stereo not given) | 29 | 3 | 7 | 15 | -1 | -1 | · | ·
CC(=O)c1cccc(NC(=O)COc2ccc3oc(=O)cc(C)c3c2)c1 | -2 | -26 | 17 | 26 | -3 | -2 | · | ·
CC(C)OC(=O)N(C)C[C@H]1OCc2cnnn2CCCC(=O)N([C@H](C)CO)C[C@H]1C | · | · | 6 | · | · | · | · | ·
COc1ccc(NC(=O)Cn2nnc(C(=O)Nc3ccc(F)c(Cl)c3)c2N)cc1 | 6 | 477* | -2 | 20 | -84 | 0 | · | · | Yeast Mot1 SUMO=0
CCOc1ncccc1-c1nc(-c2cccs2)no1 | 29 | 916* | 0 | 9 | 2 | 1 | · | · | Yeast Mot1 SUMO=0
O=C(Nc1ccc(N2CCOCC2)c(S(=O)(=O)Nc2ccccc2Cl)c1)c1ccccc1 | 4 | 5 | 6 | · | 1 | 4 | · | ·
COC(=O)[C@H]1C[C@H](OC(=O)NCc2ccco2)[C@@]2(O)CN(S(=O)(=O)c3ccc(C)cc3)CC2[C@H]1C(=O)OC (stereo not given in full) | · | · | -4 | · | · | · | · | ·
CCCCCc1nnc(NC(=O)NS(=O)(=O)c2ccc(C)cc2)s1 | -1 | -6 | 4 | 37 | -1 | -1 | · | ·
CC(=O)NCCc1ccc(C(=O)COC(=O)c2cccs2)cc1 | · | · | -7 | · | · | · | · | ·
Cc1ccc(SCC(=O)Nc2cccc(-c3nnc(-c4ccco4)o3)c2)cc1 | 3 | 182 | -26 | 5 | 1 | 23 | · | ·
CCc1noc(C)c1C(=O)Nc1nc(-c2ccc(F)cc2)c(C)s1 | 95* | 634* | -4 | 24 | -6 | 0 | 85* | 28* | Yeast Mot1 SUMO=0
Cn1c(/C=C/c2ccccc2)nc2ccccc2c1=O | 24 | 14 | 8 | 4 | -5 | 2 | · | ·
COc1ccccc1/C=C/C(=O)N1CCCC1 | 84* | 4 | 0 | 18 | -6 | 0 | 102* | 17*
COc1ccc2c(c1)[C@H]1[C@H](CO2)[C@H](c2ccccc2)[C@]2(C)C(=O)Nc3ccc(F)cc3C(=O)N12 | 4 | 904* | -6 | · | 3 | 2 | · | · | Yeast Mot1 SUMO=-1
CCCc1c(C(=O)Nc2ccc(F)cc2F)cnn1-c1ccccc1 | 83* | 8 | -1 | 4 | -1 | 0 | 91* | 71*
O=C(/C=C\Nc1ccc(Br)cc1)c1cccnc1 | -2 | · | -15 | -47 | -1 | -1 | · | ·
Cc1ccc(S(=O)(=O)N2C[C@H]3C(=O)C[C@@H](c4cccs4)N(S(=O)(=O)c4ccc(C)cc4)[C@H]3C[C@H]2c2ccccc2)cc1 | · | · | 2 | · | · | · | · | ·
Cc1ccc(O)c(C(CC(=O)NCc2cccnc2)c2ccccc2)c1 (stereo not given) | 2 | -2 | -6 | 23 | -1 | -1 | · | ·
Cc1cc(C(=O)NN)n[nH]1 | 22 | 590* | 2 | 12 | 1 | 0 | · | · | Yeast Mot1 SUMO=0
CCn1nc(NS(=O)(=O)c2ccc([N+](=O)[O-])cc2)c2cc3ccccc3nc21 | 7 | -1 | 0 | -1 | 1 | 0 | · | ·
COc1ccc(/C=C(\C#N)C(=O)c2cccn2C)cc1 | 5 | 396* | -6 | 35 | 3 | 1 | · | · | Yeast Mot1 SUMO=0
Cc1ccc2c(c1)c1nnc(SCC(=O)NC3CC3)nc1n2C | 79* | -2 | 2 | 33 | · | 0 | 100* | 19*
CCCSc1nsc(NC(=O)CC)n1 | 2 | -10 | -11 | 45 | -1 | -1 | · | ·
SMILES | AHR activator | Mot1-301 SUMO | Cardio protect | AI-2 QS mod | GRIN3A LBD mod | NTR1 agonist | AHR act confirm | PXR counter | others
CCc1ccc(NC(=O)c2sccc2-n2cccc2)cc1 | 102* | 18 | -14 | 28 | -4 | 4 | 141* | 41*
O=c1c2ccccc2ncn1-c1ccc(Cl)cc1 | 112* | 22 | 2 | 4 | 2 | -1 | 115* | 10
O=C(NC(=S)NNC(=O)c1ccccc1O)c1cccc([N+](=O)[O-])c1 | -1 | 368* | 6 | 30 | -2 | 0 | · | · | Yeast Mot1 SUMO=0
Cc1cccc(N2CN=c3s/c(=C\c4ccccn4)c(=O)n3C2)c1 | -1 | 441* | -2 | 39 | 0 | 0 | · | · | Yeast Mot1 SUMO=0
O=c1sc2ccccc2n1CCOc1ccccc1 | 109* | 31 | -4 | 0 | 2 | -1 | 123* | 30*
CCN1C(=O)N/C(=C/c2cc(C)n(Cc3ccccc3)c2C)C1=O | 136* | -7 | 4 | 13 | -3 | 1 | 103* | 230*
CCCCOc1ccc(CSC(=N)N)cc1Cl | 0 | 467* | -7 | 21 | -1 | 50* | · | · | Yeast Mot1 SUMO=-1;NTR1 ag confirm=16
O=C(NCC1COc2ccccc2O1)c1ccccc1 (stereo not given) | 11 | -4 | -2 | 15 | 1 | -1 | · | ·
C/C(=N/Nc1cc(-c2ccccc2)nc(-c2ccccc2)n1)c1ccc(O)cc1 | 66* | -7 | -11 | 26 | 34* | 54* | · | · | NTR1 ag confirm=46*
O=C(COC(=O)Cc1ccsc1)Nc1cccc(F)c1 | 0 | -11 | -10 | · | 2 | 11 | · | ·
O=C(Cn1cnc2c(nnn2Cc2ccc(F)cc2)c1=O)Nc1cccc(F)c1 | -3 | 28 | -7 | 11 | -1 | 0 | · | ·
CC1CN(S(=O)(=O)c2cccc(C(=O)N=c3sccn3C)c2)CC(C)O1 (stereo not given) | 19 | 396* | 2 | 7 | 4 | 0 | · | · | Yeast Mot1 SUMO=-1
COCCOC(=O)c1[nH]c2c(c1C)C(=O)CC(c1cc(OC)ccc1OC)C2 (stereo not given) | 25 | -16 | 38 | 16 | 1 | 0 | · | ·
Cn1c(=NC(=O)C2CC2)sc2cccc(F)c21 | 100* | 6 | -8 | 32 | 2 | 2 | 119* | 23*
COc1ccccc1OCCOCCOc1ccccc1Cl | 28 | 1 | 2 | 8 | 0 | 0 | · | ·
CN(C)c1ccc(-c2ccnc3c2CC(C)(C(=O)NCc2ccc(F)c(F)c2)O3)cc1 (stereo not given) | · | · | -1 | · | · | · | · | ·
